Experimental data taken from PubChem BioAssay (NCI).
This is part of a sample that, as a whole, favours compounds with a hit. Of some 83,000 tested, about 20% had one in any assay.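 Cells were grown in 96-well plates and exposed to the test compound at a single concentration for 48 hours; results are reported as percent growth, with values below 10 considered active.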 Unmarked numbers belong to inactive results. The source made the active and inactive calls.

How the values were obtained:
Experiment in all cases: NCI-60 one-dose screen, 48 h (100 = growth as untreated, 0 = no growth, -100 = all killed)
Conditions in all cases: 10 µM unless noted
[1] = test system: EKVX NSCLC
[2] = test system: SN12C renal
[3] = test system: UO-31 renal
[4] = test system: TK-10 renal
[5] = test system: ACHN renal
[6] = test system: CAKI-1 renal
[7] = test system: CCRF-CEM leukemia
[8] = test system: MOLT-4 leukemia
[9] = test system: SR leukemia
[10] = test system: RPMI-8226 leukemia
[11] = test system: OVCAR-8 ovarian
[12] = test system: OVCAR-5 ovarian
[13] = test system: OVCAR-4 ovarian
[14] = test system: SK-OV-3 ovarian
[15] = test system: IGROV1 ovarian
[16] = test system: OVCAR-3 ovarian
[17] = test system: HS 578T breast
[18] = test system: NCI/ADR-RES ovarian
[19] = test system: A498 renal

| SMILES | growth [1] | growth [2] | growth [3] | growth [4] | growth [5] | growth [6] | growth [7] | growth [8] | growth [9] | growth [10] | growth [11] | growth [12] | growth [13] | growth [14] | growth [15] | growth [16] | growth [17] | growth [18] | growth [19] |
| --- | --- | --- | --- | --- | --- | --- | --- | --- | --- | --- | --- | --- | --- | --- | --- | --- | --- | --- | --- |
| O=C1/C(=C(/c2ccccc2)N2CCOCC2)Cc2ccccc21 | 38% | -42.6% (active) | -47.8% (active) | -16.7% (active) | -39.6% (active) | -43.5% (active) | 22.6% | 22.7% | 26.6% | 16.5% | 20.4% | 34.4% | 31.7% | 93.6% | 14% | -60.7% (active) | 5.18% (active) | -33.1% (active) | – |
| CCN(CC)c1ccc(-c2cc(-c3cc(OC)c(OC)c(OC)c3)nc(N3CCOCC3)c2C#N)cc1 | 36.3% | 36.4% | 5.65% (active) | 49.4% | 19.5% | 1.28% (active) | – | – | -8.39% (active) | -33.1% (active) | -28.4% (active) | 5.94% (active) | 38.2% | 51.8% | 19.5% | 32.8% | 55.8% | 27.6% | 34.5% |
| C=CCSSC1N=CNc2nc[nH]c21 (centres undefined) | 93.8% | 72.9% | 35.7% | 29.5% | 42.6% | 9.26% (active) | – | – | 13% | – | 22.6% | – | 34.4% | 8.8% (active) | 64.5% | 32.3% | 54.5% | 26.5% | 50.1% |
| Cc1ccc(NC(=O)C2CCC(CN3CCN(C)CC3)CC2)cc1Nc1nccc(-c2cccnc2)n1 (centres undefined) | 97.6% | 91.9% | 83.3% | 121% | 94.9% | 95.5% | 109% | 89.8% | 90.9% | 96.6% | 111% | 92% | 108% | 110% | 110% | 103% | 85.1% | 97.5% | – |
| COc1ccc(/C=C\c2cc(OC)c(OC)c(OC)c2)cc1OC(=O)c1cccc(Cn2cc(CCOC(=O)[C@H](N)Cc3cn(C)c4ccccc34)nn2)c1 | 47.2% | 38.5% | 42.5% | 79.6% | 26.6% | 34.4% | 10.2% | 6.32% (active) | -0.0904% (active) | 25.9% | 23% | 41% | 20.9% | 34.7% | 16.2% | 1.65% (active) | 26.9% | 6.28% (active) | – |
| Cn1ncc2c(=O)nc3c(-c4ccccc4)n[nH]n3c21 | – | 99.5% | 97.1% | 99.5% | 116% | 74.4% | 127% | 99.6% | 113% | 123% | 99.8% | 109% | 100% | 103% | – | 95.4% | – | 105% | 112% |
| COc1ccc(SC2c3cc(OC)c(OC)cc3Oc3nc(N)c(C#N)c(N)c32)cc1 (centres undefined) | -51.7% (active) | -90.6% (active) | -100% (active) | -49.6% (active) | -95.6% (active) | – | -37.2% (active) | -26.8% (active) | -36.2% (active) | -36.1% (active) | -85.4% (active) | -71.7% (active) | -97.1% (active) | -81.3% (active) | -77.1% (active) | -96.1% (active) | -2.22% (active) | -16.3% (active) | -13.8% (active) |
| Fc1ccc(CNc2cccc3[nH]c(C(F)(F)F)nc23)cc1 | – | 72.4% | 84.8% | 102% | 96.2% | 81.2% | 52.4% | 41.7% | 66% | 36.5% | 90.1% | 90.2% | 89.3% | 97.9% | 109% | 76.6% | – | 100% | 39.7% |
| COc1ccc2c(c1)CC/C(=C\c1cncc(Br)c1)C2=O | 99.2% | – | 96.5% | 85% | 84.9% | 86.6% | 13.5% | 83.5% | 33.5% | 8.06% (active) | 90% | 86.8% | 86.5% | 99.7% | 94.8% | – | 116% | 83.1% | 96.5% |
